Measured values taken from ChEMBL document CHEMBL1157539, “Thousands of chemical starting points for antimalarial lead identification” (Nature, 2010).

How the values were obtained:
Type in all cases: functional
[1] = tested on: Plasmodium falciparum; test: GSK_TCMDC: Inhibition of Plasmodium falciparum 3D7 in whole red blood cells, using parasite LDH activity as an index of growth. Test compounds present at 2uM
[2] = tested on: Plasmodium falciparum; test: GSK_TCMDC: Inhibition of Plasmodium falciparum Dd2 in whole red blood cells, using parasite LDH activity as an index of growth. Test compounds present at 2uM
[3] = tested on: HepG2; test: GSK_TCMDC: Percent inhibition of human HepG2 cell line. Test compounds present at 10uM.

Structure (SMILES) | Inhibition [1] | Inhibition [2] | Inhibition [3]
CN1CCCN(Cc2cccc(-c3ccc(NC(=O)c4ccc(Cl)cc4)cc3)c2)CC1.O=C(O)C(F)(F)F | 97% | 35% | 31%
Cc1cc(N2CCCC2=O)ccc1-c1ccc(C(=O)N2CCC(Oc3cccc(Cl)c3)CC2)cc1 | 99% | 98% | 34%
Nc1ccc(-c2ccc(NC(=O)Nc3ccccc3)cc2)cn1 | 91% | 93% | 0%
COc1cc(SC)ccc1C(=O)N1CC(C)CC(C)C1 (centres undefined) | 98% | 66% | 5%
CCCC(CNCc1cccc(OC(F)(F)F)c1)CNc1cc(=O)c2ccccc2[nH]1 (centres undefined) | 100% | 95% | 0%
CC(C)C[C@H](Nc1ccnc(NCC2CCCCC2)n1)C(=O)Nc1ccccc1.O=C(O)C(F)(F)F | 87% | 42% | 6%
c1ccc2c(c1)ncc1c3ccccc3[nH]c21 | 95% | 36% | 0%
CCN(CC)CCN(Cc1ccc(-c2ccc(C(F)(F)F)cc2)cc1)C(=O)Cn1c(CCc2c(F)ccc(F)c2F)nc(=O)c2ccccc21.O=C(O)C(O)C(O)C(=O)O | 98% | 62% | 44%
CCCCCCOc1ccc(C(=O)N(Cc2ccccc2)c2c(-c3ccccc3)nc3cc(C)ccn23)cc1 | 95% | 96% | 0%
CC(C)CCN1CCC(Oc2ccc(NC(=O)c3ccsc3)cc2Cl)CC1.O=C(O)C(F)(F)F | 89% | 81% | 19%
CN1CCC(COc2ccc(CN3CCC(NC(=O)c4cccc(Cl)c4)CC3)cc2)CC1.O=C(O)C(F)(F)F | 94% | 13% | 16%
OC(CN1c2ccccc2Sc2ccccc21)CN(C1CCCCC1)C1CCCCC1 (centres undefined) | 99% | 96% | 46%
COc1ccc(Cl)cc1-c1nc(C(=O)NCCN2CCCCC2)c(C)s1.O=C(O)C(F)(F)F | 97% | 10% | 16%
COc1ccc(Cn2c(Nc3cccc(C(F)(F)F)c3)nc3cc(C(=O)NC4CC4)cnc32)cc1Cl | 94% | 96% | 0%
Cc1cc(C(F)(F)F)cc(-n2ncc(-c3ccc(C(=O)NCc4ccccc4N)cc3)c2N)n1.O=C(O)C(F)(F)F | 99% | 89% | 10%
CN1CCN(c2cc(NC(=O)Nc3ccc(-c4ccncc4)c(Cl)c3)ccc2Br)CC1 | 100% | 99% | 23%
COc1cccc(NC(=O)N2CCOC(CCN3CCC4(CCc5ccccc54)CC3)(c3ccc(Cl)c(Cl)c3)C2)c1 (centres undefined) | 94% | 72% | 97%
CC(C)N1CCN(C(CN2CCN(CCCOc3cccc(-c4ccccc4)c3)CC2)c2ccc(F)cc2)CC1.Cl (centres undefined) | 100% | 99% | 100%
O=C(Cc1cccnc1)N(Cc1ccc(-c2ccc(CNCc3cccnc3)cn2)cc1)C1CCN(Cc2ccccc2)CC1.O=C(O)C(F)(F)F | 93% | 6% | 8%
COc1ccccc1CN1CCC(NC(=O)c2ccc(-c3cccc(Cl)c3)s2)CC1.O=C(O)C(F)(F)F | 84% | 9% | 49%

Structure (SMILES) | Inhibition [1] | Inhibition [2] | Inhibition [3]
Fc1ccc2[nH]c(-c3cccc(-c4cccc(CN5CCN(c6cnccn6)CC5)c4)c3)nc2c1.O=C(O)C(F)(F)F | 93% | 35% | 17%
Cc1ccc2c(c1[N+](=O)[O-])N=NCC2Oc1ccccc1 (centres undefined) | 91% | 19% | 16%
CC1CN(c2cnn(C/C=C/c3ccc(NC(=O)c4ccc5nonc5c4)cc3)c(=O)c2Cl)CC(C)N1.O=C(O)C(F)(F)F (centres undefined) | 94% | 35% | 71%
Cc1ccc(CCNCC(O)c2cccc(C(F)(F)F)c2)cc1.Cl (centres undefined) | 94% | 83% | 0%
COc1ccc(NC(=O)/C=C/c2ccc(Cl)c(C(F)(F)F)c2)cc1OCCN(C(C)C)C(C)C.O=C(O)C(F)(F)F | 95% | 28% | 18%
COc1ccc(C(O)CNC(C)CCc2ccc(F)cc2)cc1C(F)(F)F.Cl (centres undefined) | 99% | 98% | 92%
Cl.Oc1cccc(Nc2ccnc3cc(-c4ccccn4)ccc23)c1 | 96% | 98% | 24%
CN1CCN(c2ccc(-c3cc(-c4cc(F)c(F)c(F)c4)cnc3N)cc2)CC1 | 88% | 12% | 58%
Cc1cc(OCC2CCCN(c3ncc(C(=O)NC4CC4)cc3Cl)C2)ccc1F (centres undefined) | 88% | 68% | 3%
O=C(Nc1c(F)cccc1F)c1cccc(-c2nn3ccccc3c2-c2ccnc(Nc3cccc(-c4cnco4)c3)n2)c1 | 95% | 94% | 96%
O=C(Nc1cccc(-c2cccc(-c3nc4cc(F)ccc4[nH]3)c2)c1)c1ccoc1 | 98% | 35% | 36%
COc1ccc2cc(C(=O)Nc3ccc4c(c3)CCN(C3CCC3)CC4)ccc2c1.O=C(O)C(F)(F)F | 100% | 9% | 34%
CCC(CC)(CCC#N)CN(C[C@@H](O)[C@H](Cc1ccccc1)NC(=O)OC(C)(C)C)S(=O)(=O)c1ccc(OC)cc1 | 82% | 66% | 0%
COC(=O)c1ccc2nc(-c3ccc(/C=C/C(=O)NC4CCN(Cc5ccccc5)CC4)cc3)[nH]c2c1 | 100% | 88% | 12%
CSc1sc(NC(=O)Nc2cccc(C(F)(F)F)c2)cc1C#N | 99% | 46% | 27%
COc1ccc2nccc([C@@H](O)CN3CCC(NCc4[nH]c5ccccc5c4F)CC3)c2c1.O=C(O)C(=O)O | 100% | 61% | 19%
Nc1nc(N)c2c(ccc3ccccc32)n1 | 98% | 20% | 60%
CCn1c(SCC(=O)Nc2cc(C(F)(F)F)ccc2Cl)nc2ccccc2c1=O | 93% | 95% | 8%
CCOc1ccc2[nH]c(C)cc(=NN=Cc3ccccc3Cl)c2c1 | 100% | 100% | 11%
Cc1cc(N[C@@H](Cc2ccccc2)C(=O)NCCOc2ccccc2)nc(NCCc2ccc(F)cc2)n1.O=C(O)C(F)(F)F | 99% | 86% | 5%

Structure (SMILES) | Inhibition [1] | Inhibition [2] | Inhibition [3]
CC(C)C[C@@H](C(=O)N[C@H](C(=O)Nc1nccs1)C(C)(C)C)[C@H](CCC(F)(F)F)N(O)C=O | 97% | 71% | 11%
O=C(Cc1cccs1)NCC(c1ccccc1Cl)c1c[nH]c2ccccc12 (centres undefined) | 91% | 56% | 12%
O=C(Nc1ccc(CN2CCOCC2)cc1)c1ccc(-c2ccc(Cl)cc2)o1 | 98% | 11% | 22%
N#Cc1ccc(N2CCN(Cc3ccc(-c4cccc(-c5nc6ccccc6[nH]5)c4)cc3)CC2)nc1.O=C(O)C(F)(F)F | 95% | 29% | 33%
CC(Cc1ccc(OCCN2CCN(c3ccc(Cl)cc3)CC2)cc1)NCC(O)c1cccc(C(F)(F)F)c1.Cl (centres undefined) | 99% | 96% | 97%
COc1ccc(CNc2cc(C)nc3sc4c(c23)CCC2(C4)OCCO2)cc1 | 96% | 2% | 4%
Nc1ncc(-c2ccc3ncccc3c2)c(N)n1.O=C(O)C(F)(F)F | 97% | 0% | 55%
CS(=O)(=O)Cc1ccc(Nc2ncc(Cl)c(Nc3cccnc3C(N)=O)n2)cc1.Cl | 97% | 97% | 54%
COc1ccc(C=Cc2ccc(-c3c(C)[nH]c(C)c(Cl)c3=O)cc2)cc1OC | 97% | 96% | 12%
N#Cc1ccc(N[C@@H](CC2CCCCC2)C(=O)Nc2ccc(-c3ccccc3)cc2)c2ccccc12.O=C(O)C(F)(F)F | 100% | 99% | 34%
COc1cccc(C=NN=c2cc(C)[nH]c3ccccc23)c1 | 100% | 46% | 16%
Cc1cccc2nc(-c3ccc(-c4cccc(CNCc5ccccc5)c4)s3)[nH]c12.O=C(O)C(F)(F)F | 99% | 50% | 3%
Cc1cc(N)c2cc(NC(=O)/C=C/c3ccccc3)ccc2n1 | 100% | 68% | 20%
O=C(/C=C/c1ccc(Cl)c(Cl)c1)NC1CCN(Cc2ccc(O)cc2)C1.O=C(O)C(F)(F)F (centres undefined) | 97% | 4% | 15%
Cc1cccc2nc(-c3ccc(-c4ccc(CN5CCN(CCO)CC5)cc4)s3)[nH]c12.O=C(O)C(F)(F)F | 92% | 47% | 34%
Cc1cc(C2CCN(CCCCNC(=O)c3ccc(NC(=O)c4ccc(Cl)cc4)cc3)CC2)c(C)cc1OCc1ccncc1.Cl | 100% | 92% | 33%
CC(C)(C)c1ccc(C(=O)Nc2cccc(Nc3c(C(=O)NCc4cccc(C(F)(F)F)c4)cnc4c(O)cccc34)c2)cc1.O=C(O)C(F)(F)F | 83% | 79% | 40%
CCc1ccc(NC(=O)C=NNC(=N)N)cc1.O=S(=O)(O)O | 100% | 3% | 13%
